System: MAP4K3
Conditions: concentration: 1 μM,replicates: in singlicate; n = 1
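Note: KINOMEscan kinase panel screen.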

Point of comparison: `Cc1n[nH]c2cc(Nc3ccnc(Nc4cccc(CN5CCOCC5)c4)n3)ccc12` [GW682569], “%Inh” value 0%. Against it:
- Cn1ccc2ncnc(Oc3ccc(NC(=O)Nc4cc(C(C)(C)C)on4)c(Cl)c3)c21 — higher, 11%
- CC(=O)Nc1ccc(-c2cc3ncnc(SCC(=O)O)c3s2)cc1 — higher, 22%
- CN(c1ccccc1CNc1nc(Nc2ccc3c(c2)CC(=O)N3)ncc1C(F)(F)F)S(C)(=O)=O — higher, 42%
- FC(F)(F)c1cc(Br)cc(Nc2nccc(-c3cnn4ncccc34)n2)c1 [GW810578] — higher, 7%
- O=C1NCCc2[nH]c(-c3ccncc3)cc21 — higher, 15%
- O=C(Nc1cccc(C(F)(F)F)c1)c1cccc(Oc2ccc3nccn3n2)c1 — higher, 8%
- Cc1ccc(CC(=O)N2CCc3cc(-c4cn(C)c5ncnc(N)c45)ccc32)cc1 [GSK2634758] — higher, 96.7%
- COC(=O)c1cccc(NC(=O)NC2CCN(c3ccnc(NCc4ccc(F)cc4)n3)CC2)c1 [GSK1379860] — the same, 0%
- Cn1ccc2ncnc(Oc3ccc(NC(=O)Nc4ccnc(C(F)(F)F)c4)c(Cl)c3)c21 — higher, 3%
- O=C(NOCC1CC1)c1cc(Br)c(F)c(F)c1Nc1ccc(I)cc1Cl — the same, 0%
- COc1ccc(Nc2nccc(N3CCC(NC(=O)c4cccc(C#N)c4)C3)n2)cc1 (stereo not shown) [GSK1379730] — the same, 0%
- COc1cccc(C2=C(Nc3cccc(Cl)c3)C(=O)NC2=O)c1 [SB-341556] — higher, 84%
